# Bioassay records: PubChem BioAssay, National Center for Advancing Translational Sciences (NCATS)
# In the library only some 2.7% were active in any assay of this set; here they are far more common.
# Nrf2 block: Nrf2 pathway inhibition | hit rate 2.1% among 360,000 | Potency, µM (highest dose often 46 µM), for the others: at the highest dose activity change, negative = inhibition, most hits filed as inhibitors | A549 ARE-Fluc reporter, luciferase luminescence, 18-24 h; note: potency is the fitted concentration of half-maximal effect; % is set by controls: 0 for no effect and ±100 for the full control effect; nearly all actives have a fitted effect of over 60% in size
#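 Reporter: ARE-Fluc in A549. Exposure: 18-24 h, 37 °C, 5% CO2, 5% FBS OPTI-MEM. Readouts: fluorescent cytotoxicity (CellTiter-Fluor), then luminescent Nrf2 signal after BugLite.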
# Nrf2 ARE act: activates Nrf2 signaling; AREc32 ARE-luciferase reporter (MCF7-derived line), luminescence, 24 h; Potency, µM (series often up to 46.1 µM), for inactives: at the highest dose activation, most hits filed as activators; hit rate 0.31% among 410,000; AID 624171; note: potency is the fitted concentration of half-maximal effect; % of control where 0% means no effect; nearly all actives have a fitted effect of over 65% in size
#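 Luciferase luminescence (Steady-Glo, 30 min at room temperature) served as the read-out of ARE activation in AREc32 cells treated with compounds for 24 hr at 37 deg C.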
# A549 viability: kills or reduces viability of A549 cells in Nrf2 counter-screen. A549 ARE-Fluc cells, CellTiter-Fluor viability, 18-24 h. Potency, µM (titrated, usually from 46 µM), without a hit: at the highest dose activity change, negative = cytotoxicity, usual class: inhibitors. hit rate 0.16% among 390,000. AID 504648; note: potency is the fitted concentration of half-maximal effect; % is set by controls: 0 for no effect and ±100 for the full control effect
#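 A549 ARE-Fluc cells in 5% FBS OPTI-MEM, 5000 cells/well, rested 2 h then exposed to compounds in concentration-response for 18-24 h at 37 °C. Viability by CellTiter-Fluor fluorescence (Ex 405/Em 525) after 30 min; luciferase luminescence (BugLite, 15 min, RT) read afterwards.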
# 12-LOX inh: ALOX12 (human) lipoxygenase inhibition; purified 12hLO, xylenol orange hydroperoxide absorbance; hit rate 1.1% among 580,000; AID 1671190; Potency, µM (titrated, usually from 108 µM), for the others: top-dose activity change, negative = inhibition, most hits filed as inhibitors; note: potency is the fitted concentration of half-maximal effect; % is set by controls: 0 for no effect and ±100 for the full control effect
# Target sequence (P18054 whole entry, looked up): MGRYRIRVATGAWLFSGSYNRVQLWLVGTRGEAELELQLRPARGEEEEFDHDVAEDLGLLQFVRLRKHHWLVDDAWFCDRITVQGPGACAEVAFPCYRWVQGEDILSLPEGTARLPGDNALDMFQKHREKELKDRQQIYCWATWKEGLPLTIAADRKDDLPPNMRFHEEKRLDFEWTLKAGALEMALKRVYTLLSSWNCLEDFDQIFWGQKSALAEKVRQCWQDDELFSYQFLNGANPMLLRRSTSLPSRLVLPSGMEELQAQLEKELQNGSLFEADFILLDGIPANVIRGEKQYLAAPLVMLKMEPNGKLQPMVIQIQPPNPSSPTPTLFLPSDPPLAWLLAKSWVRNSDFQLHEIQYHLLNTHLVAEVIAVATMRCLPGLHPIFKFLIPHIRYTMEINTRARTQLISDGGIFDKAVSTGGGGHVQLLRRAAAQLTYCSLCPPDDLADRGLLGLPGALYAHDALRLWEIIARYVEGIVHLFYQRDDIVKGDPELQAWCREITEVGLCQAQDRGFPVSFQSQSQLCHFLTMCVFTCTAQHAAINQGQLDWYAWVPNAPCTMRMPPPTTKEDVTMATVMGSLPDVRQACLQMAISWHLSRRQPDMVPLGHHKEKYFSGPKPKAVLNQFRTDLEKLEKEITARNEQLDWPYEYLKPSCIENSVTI
#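 Purified human 12hLO (150 nM final) in 25 mM Hepes, 0.01% Triton X-100, pH 7.0 was preincubated 15 min at room temperature with compound. Then 40 uM arachidonic acid was added, 30 min. Hydroperoxide was read by Fe-XO absorbance ratio 573/405 nm.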
# ERG-DNA inh: ERG Ets/DNA interaction inhibition; fluorescence polarization, His-ERG Ets domain / labelled DNA; AID 624246; hit rate 0.028% among 370,000; Potency, µM (top dose mostly 76.9 µM), for inactives: top-dose FP activity, negative = inhibition, usual class: inhibitors; active = well fitted inhibition curve with a large enough effect in the polarisation, with a control signal flat; inconclusive = small, poorly fitted or top-dose-only effect, or effect the other way, or a change in a side signal; inactive = no such curve, though single readings can be large or run the other way; the % refers to the polarisation;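 note: polarization taken with two DNA probes labelled with fluorescein and Texas red; potency is the fitted concentration of half-maximal effect; % of control where 0% means no effect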
#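 His-tagged ERG Ets domain (1 uM in the protein solution; 300mM KCl, 50mM Tris-HCl, 1mM EDTA, 1mM DTT, pH 7.5) received compound, then a probe mix of 5 nM fluorescein-DNA and 100nM Texas-615-DNA. Fluorescence polarization was read for both dyes.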
# LDHA inh: LDHA (human) enzyme inhibition. P00338. hit rate 0.15% among 480,000. activity change, % (values are at about 110 or 230 µM). purified LDHA, NADH/diaphorase-resazurin fluorescence; active compounds read low. AID 1347041; in the data active = activity change below about -30%; inconclusive = mostly about -25% to -30%;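 note: plate controls were DMSO wells for no effect and wells without enzyme for full effect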
#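 Human LDH5 at 2 nM final in Tris HCl pH 7.4 with 0.06 mM NADH and 0.2 mM pyruvate, reacted 5 minutes at room temperature. Remaining NADH coupled via diaphorase/resazurin; resorufin fluorescence read at 0 and 20 minutes, normalized to enzyme-free and DMSO wells.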
# * marks the source's active call; other numbers are inactive results; ? = inconclusive; / = no result given; [ ] = dose if it differs, or a comment. Unless noted, calls come from the whole dose curve; as a rule, active = well fitted curve in the direction sought with a large enough effect; inconclusive = small, poorly fitted or top-dose-only effect, or another doubt; inactive = no such curve, though single readings can be large; an effect the other way counts as inactive or inconclusive.
SMILES,Nrf2 block,Nrf2 ARE act,A549 viability,12-LOX inh,ERG-DNA inh,LDHA inh
CC(=O)Nc1ccc2nc(-c3cccc(C)c3)oc2c1,/,/,/,?,/,2
Nc1nc(Nc2cccc(F)c2)sc1C(=O)c1ccccc1Cl,/,/,/,2%,/,-4
Cc1ccc(C(=O)Nc2cccc(S(=O)(=O)N3CCCCC3)c2)cc1[N+](=O)[O-],16µM*,1%,-15%,137%,-23%,-6
CC1CCCC(C)N1S(=O)(=O)c1ccc(Cl)cc1 (stereo not given),14%,0%,9%,-51%,0%,0
O=C(O)CSc1ncnc2sc(-c3ccccc3)cc12,-4%,5%,0%,-17%,4%,-13
CCc1c(C)sc2c1c1nc(-c3ccccc3)nn1c(=O)n2CC(=O)N1CCCC1,/,/,/,6%,/,-1
COc1cc(C=O)ccc1OCCOc1ccccc1[N+](=O)[O-],2%,13µM*,7%,-14%,4%,-11
FC(F)(F)c1cccc(N2CCN(C(c3ccc(Br)cc3)c3nnc(-c4ccccc4)o3)CC2)c1 (stereo not given),/,/,/,?,/,8
COc1ccc2oc(-c3ccc(NC(=O)c4ccccc4C)cc3)nc2c1,/,/,/,5%,/,6
O=C(NC1CCCN(c2cc(-c3ccc(F)cc3)[nH]n2)C1)c1ccc(F)c(F)c1 (stereo not given),/,/,/,7%,/,/
COc1ccc(S(=O)(=O)Nc2cccc(-c3ccc(N4CCCCC4)nn3)c2)c(OC)c1,/,/,/,11µM*,/,13
S=C(NCCC(c1ccccc1)c1ccccc1)Nc1cccc(Cl)c1,?,8%,-17%,22µM*,-3%,-7
CC(C)c1ccc(NC(=O)c2cnc3sc(N4CCCC4)nn3c2=O)cc1,2.3µM*,0%,-8%,-12%,-3%,-1
CCOc1ccc(Oc2ccccc2NS(=O)(=O)c2ccc(CCC(=O)O)cc2)cc1,10µM*,-1%,-14%,-8%,2%,-1
CS(=O)(=O)c1cccc(-c2nnc(NC(=O)c3ccc(S(=O)(=O)N4CCCC4)cc3)o2)c1,-15%,0%,-12%,1%,-6%,0
Cc1onc(-c2ccccc2F)c1C(=O)NCc1cccs1,/,/,/,12%,/,1
CC(=O)c1cn(CC(=O)Nc2ccncc2)c2ccccc12,/,/,/,20%,/,2
Cc1ccc2c(C)cc(SCC(=O)Nc3cccc(F)c3)nc2c1,/,/,/,-8%,/,0
Cc1ccc(-c2nnc3ccc(SC(C)C(=O)O)nn23)cc1 (stereo not given),1%,0%,-5%,32µM*,-2%,-2
COc1ccc(C(=O)Oc2ccc(C3NC(=O)c4c(sc5c4CCN(C)C5)N3)cc2OC)cc1 (stereo not given),2%,6%,4%,50%,-1%,6
O=C(c1ccc2c(c1)N(Cc1ccc(F)cc1)CCS2)N1CCN(c2ccccc2)CC1,21µM*,1%,?,-10%,1%,-1
Cc1ccc(-c2csc(/C=C/c3cccc(O)c3)n2)cc1,/,/,/,7.1µM*,/,7
CC(C)Cn1cnc2c(c(-c3ccccc3)c(-c3ccccc3)n2Cc2ccco2)c1=N,-20%,3%,23µM*,-89%,8%,-2
O=C1CC(N2CCN(C/C=C/c3ccccc3)CC2)C(=O)N1CCc1ccccc1 (stereo not given),9.2µM*,5%,1%,-15%,/,-4
CC(=O)Nc1cc2c(=O)n(Cc3ccccc3)c(C)nc2cc1N1CCOCC1,12%,2%,9%,14µM*,-15%,-1
SMILES,Nrf2 block,Nrf2 ARE act,A549 viability,12-LOX inh,ERG-DNA inh,LDHA inh
Cc1nc2nncn2c(N2CCN(c3ccccc3)CC2)c1C,-26%,-1%,-2%,0%,-1%,-3
CC(C)(C)OC(=O)NCCc1nnc(SCc2cccc(Cl)c2)o1,8%,0%,1%,177%,-4%,1
Cn1nnnc1Sc1ncnc2scc(-c3ccccc3Br)c12,21µM*,?,-3%,-3%,/,0
Cc1cc2nc(-c3ccco3)c(CC(C)(C)C)n2c(C)c1Br,/,29%,/,?,/,6
O=C(CSc1nc(-c2ccc(Cl)cc2)cs1)Nc1cccc([N+](=O)[O-])c1,16µM*,19%,-21%,-12%,1%,-1
O=C(Nc1cc2c(oc1=O)CCCC2=O)c1cccc(Cl)c1,16%,11µM*,7%,?,-1%,-3
Cc1ccc(C)c(/C=N/Nc2cc(C(F)(F)F)ccc2Cl)c1,/,/,/,?,/,5
CCCCCCNC(=O)c1ccc(Nc2ccc(-c3ccc(C)cc3)nn2)cc1,/,/,/,10%,/,-11
Cc1ccc(-c2n[nH]c(=S)n2Cc2ccccc2)cc1,?,0%,-8%,40µM*,1%,-12
COc1ccc(C(=O)COC(=O)c2cc(S(N)(=O)=O)ccc2F)c(OC)c1,/,/,/,28%,/,-2
Cc1cc(C(=O)N2CCN(S(=O)(=O)c3cc(Cl)ccc3Cl)CC2)c(C)n1Cc1ccco1,/,/,/,?,/,-12
O=[N+]([O-])c1ccc(C=NN2CCOCC2)s1,/,4%,/,?,/,3
O=C1N/C(=N\S(=O)(=O)c2ccccc2)S/C1=C\c1cc([N+](=O)[O-])ccc1O,1%,-1%,?,-19%,42%,-36*
Cc1oc2cc(OC(=O)c3ccco3)ccc2c(=O)c1-c1ccc(Br)cc1,/,/,/,?,/,-34*
Cc1ccc(NC(=O)CSCC(=O)Nc2cccc(S(=O)(=O)N3CCCCCC3)c2)cc1,13µM*,4%,-27%,368%,3%,0
CC(C)(C)NC(=O)NC(=O)CN1CCN(c2ccc(O)cc2)CC1,21µM*,0%,-21%,-25%,13%,25
Cc1onc(-c2ccccc2)c1C(=O)NC(=S)NNC(=O)c1ccncc1,-7%,-1%,-2%,-15%,-4%,-3
CN(C)c1ccc(C(=O)N2CCC3(CC2)NC(=O)N(c2cccc(F)c2)N3)cc1,/,/,/,5µM*,/,/
CCOC(=O)N1c2ccccc2Sc2ccccc21,-11%,-1%,-2%,-4%,2%,-4
C#CC1(O)C(C)CN(C)CC1C (stereo not given),/,/,/,1%,/,4
Cc1cc(C)c(C#N)c(SCC(=O)c2ccccc2)n1,21%,2.8µM*,8%,-9%,5%,2
Cc1cc([N+](=O)[O-])ccc1NCc1cccc2ccccc12,15µM*,3%,?,-2%,/,-13
Cc1ccc2c(=O)cc(C(=O)Nc3sc4c(c3C#N)CCCC4)oc2c1,/,/,/,-15%,/,3
CC(C)(C)c1ccc(-c2nc(C3CC(=O)N(c4ccc(F)cc4)C3)no2)cc1 (stereo not given),/,/,/,12%,/,/
